# An excerpt weighted towards active compounds, which were near 3.1% of everything screened.
# BioA inh = M. tuberculosis BioA enzyme inhibitors, primary screen, biochemical, plate reader, single point, HTS; 7,8-diaminopelargonic acid synthase BioA (Mycobacterium tuberculosis); purified M. tuberculosis BioA enzyme; inhibition, % at 9.99 µM; 360,000 tested, 0.096% active; AID 602481, 2012; in the data active = inhibition above about 40%
# FadD28 binding = inhibitors of FadD28 bisubstrate probe binding, primary screen, biochemical, fluorescence polarization, single point; AID 588549, 2011; inhibition, % at 12.5 µM; 360,000 tested, 0.22% active; Mycobacterium tuberculosis FadD28 fatty-acid-AMP ligase; in the data active = inhibition above about 8.5%, passing the limit was not always enough
# Mtb FBA inh = Mtb FBA enzyme inhibitors, primary screen, biochemical, fluorescence, strain H37Rv; Fructose-bisphosphate aldolase (Mycobacterium tuberculosis (strain ATCC 25618 / H37Rv)), …; purified M. tuberculosis FBA, fluorescence read-out; inhibition, % at 1 µM; 360,000 tested, 2.3% active; in the data active = inhibition above about 27%
# Target sequence (P9WQA3 whole entry, looked up): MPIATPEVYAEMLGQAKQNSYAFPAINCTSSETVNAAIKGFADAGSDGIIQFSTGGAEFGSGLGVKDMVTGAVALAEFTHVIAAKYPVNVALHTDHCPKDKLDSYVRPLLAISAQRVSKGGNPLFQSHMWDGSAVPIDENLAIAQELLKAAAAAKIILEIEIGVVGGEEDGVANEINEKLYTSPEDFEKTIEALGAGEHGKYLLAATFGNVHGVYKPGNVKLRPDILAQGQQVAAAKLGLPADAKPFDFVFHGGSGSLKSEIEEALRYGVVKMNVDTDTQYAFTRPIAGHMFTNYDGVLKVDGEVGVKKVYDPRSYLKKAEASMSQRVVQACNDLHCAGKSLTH
# GDH-TPI inh = GDH-TPI coupling enzyme inhibitors, primary screen, artefact control for M. tuberculosis FBA inhibitor project, biochemical, absorbance, full deck | GDH-TPI coupled enzyme counterscreen, NADH absorbance | inhibition, % at 4.8 µM | 360,000 tested, 1.2% active | AID 588335, 2011; in the data active = inhibition above about 30%
# SARS 3CLpro inh = SARS-CoV 3CLpro protease inhibitors, primary screen, biochemical, quenched FRET; inhibition, % at 6 µM; AID 1706, 2009; 290,000 tested, 0.14% active; recombinant SARS-CoV 3CLpro, quenched FRET peptide cleavage; Replicase polyprotein 1ab (Severe acute respiratory syndrome coronavirus), P0C6X7; in the data active = inhibition above about 12%
# A number is an active result; i = inactive; nt = no result shown; + = active, no number.
SMILES,BioA inh,FadD28 binding,Mtb FBA inh,GDH-TPI inh,SARS 3CLpro inh
COc1ccc(CCNC(=O)Nc2ccc3c(c2)c(=O)n(C)n3CC=C(C)C)cc1OC,i,i,148,i,nt
O=C(c1ccccc1)c1ccc(N2CCOCC2)cc1,nt,i,i,37.9,nt
Cn1c(NC(=O)/C=C/c2ccco2)cc(=O)n(C)c1=O,nt,i,i,31,i
N#Cc1c(-c2ccc(Cl)cc2)c2c([nH]c1=O)-c1ccccc1OC2,i,i,183.8,i,i
C/C(=N\NC(=O)c1cc(-c2cccnc2)nc2ccccc12)c1ccc(O)cc1O,i,i,i,35,i
CC(C)C#Cc1ccc2c(c1)O[C@@H](CN(C)C(=O)C1CCCCC1)[C@H](C)CN([C@H](C)CO)S2(=O)=O,i,nt,nt,nt,nt
CC1(C)Cc2nc(NCCCO)c(C#N)cc2CO1,i,i,112,i,i
CCN(CC)Cc1c(O)ccc2c(=O)c(-c3ccc4c(c3)OCCO4)coc12,i,i,i,31,i
COc1ccc(C(CNC(=O)COc2ccccc2C#N)N2CCOCC2)cc1 (configuration not stated),i,i,i,i,i
O=C(COC(=O)c1ccc(O)cc1)Nc1ccc(Cl)cc1C(=O)c1ccccc1,nt,i,i,i,i
Cc1ccsc1C1Nc2ccccc2-c2nc3ccccc3n21 (configuration not stated),nt,i,178,i,i
Cc1c(C(=O)Nc2nc3ccccc3[nH]2)oc2ccc(Br)cc12,i,i,i,i,i
COc1ccc(-c2cc(C(=O)N3CC(C)CC(C)C3)c3ccccc3n2)cc1 (configuration not stated),i,i,50,i,nt
Cn1cnnc1SCC(=O)n1c2ccccc2c2ccccc21,i,i,i,i,i
N=c1c(C(=O)NC2CCCCC2)cc2c(=O)n3ccccc3nc2n1CC1CCCO1 (configuration not stated),i,i,+,i,i
Cc1ccc(-c2cc(C(=O)N(C)CC(=O)Nc3ccccc3Br)c3ccccc3n2)o1,i,i,120,i,nt
C[C@H](CO)N1C[C@H](C)[C@H](CN(C)Cc2ccc(C(=O)Nc3ccccc3N)cc2)Oc2ccc(NS(=O)(=O)c3cn(C)cn3)cc2C1=O,i,nt,nt,nt,nt
CC1(C)OC(=O)C(=CNc2ccccc2)C(=O)O1,i,i,i,i,i
CO[C@H]1CN(C)C(=O)c2cc(NC(C)=O)ccc2OC[C@@H](C)N(Cc2cc(F)ccc2F)C[C@@H]1C,i,nt,nt,nt,nt
COc1ccc(CN(C)C[C@@H]2Oc3ccc(NC(=O)CCC(F)(F)F)cc3C(=O)N([C@H](C)CO)C[C@H]2C)cc1,i,nt,nt,nt,nt
O=C(CCc1ccccc1)Nc1ccc(N2CCOCC2)cc1,i,i,i,i,i
CC(=O)N(C)C[C@@H]1Oc2cc(C#Cc3cccc(F)c3)ccc2S(=O)(=O)N([C@@H](C)CO)C[C@H]1C,i,nt,nt,nt,nt
N#Cc1nc(-c2cccc3ccccc23)oc1N1CCCCC1,i,i,i,i,i
CCN1CCN(c2ccc(S(=O)(=O)N3CCCCC3)cc2NC(=O)/C=C/c2cc(OC)ccc2OC)CC1,i,i,i,i,i
COc1ccc(CNC(=O)c2cc3c(=O)n4ccccc4nc3n(Cc3cccnc3)c2=N)cc1,i,i,i,i,i
SMILES,BioA inh,FadD28 binding,Mtb FBA inh,GDH-TPI inh,SARS 3CLpro inh
CCCNC(=O)N1[C@H](CO)[C@H]2c3ccccc3N(C(=O)Nc3cccc(F)c3)C[C@H]21,i,nt,nt,nt,nt
CC(C)CCOC(=O)c1c(N)n(CC2CCCO2)c2nc3ccccc3nc12 (configuration not stated),i,i,149.2,i,i
COc1ccc(-c2cc(C(F)F)n3ncc(C(=O)N4CCCCC4)c3n2)cc1,i,i,i,42,i
CSC[C@H](NC(=O)COc1cc2c(c3oc(=O)c(C)c(C)c13)CCC(C)(C)O2)C(=O)O,i,i,+,i,i
CCCCNC(=O)c1cc2c(=O)n3cccc(C)c3nc2n(Cc2ccncc2)c1=N,i,i,151.1,i,i
C(/C=C/c1ccco1)=N/N1CCN(c2ccccc2)CC1,i,i,i,46.6,i
CC(=O)c1ccc(N2CCN(C(=O)C3(S(=O)(=O)c4ccc(Cl)cc4)CC3)CC2)cc1,i,i,i,34,i
C[C@H]1CN([C@@H](C)CO)C(=O)c2cc(Br)cnc2O[C@H]1CN(C)C(=O)NC1CCCC1,i,nt,nt,nt,nt
O=C(C[C@@H]1C=C[C@@H](NS(=O)(=O)c2ccc(F)cc2)[C@H](CO)O1)NCCc1ccncc1,i,nt,nt,nt,nt
Cc1c(NC(=O)c2cc3c(s2)-c2ccccc2OC3)cccc1[N+](=O)[O-],i,i,i,35.8,i
O=C(CN1CCN(CCN2C(=O)c3cccc4cccc(c34)C2=O)CC1)c1ccc(Cl)cc1,nt,nt,nt,nt,i
CC1(C)SC(=S)N(/N=C/c2ccccc2)C1N(O)C(=O)Nc1ccc([N+](=O)[O-])cc1 (configuration not stated),i,i,i,42.1,i
O=C(N/N=C/c1ccccc1)c1ccco1,nt,i,i,i,i
CS(=O)(=O)Nc1ccc(C2=NN(C(=O)C3CCCCC3)C(c3cccs3)C2)cc1 (configuration not stated),i,i,+,i,i
COc1ccc(NC(=O)N(C)C[C@H]2OCCCC[C@H](C)Oc3ccc(NC(=O)c4ccccc4)cc3C(=O)N([C@H](C)CO)C[C@@H]2C)cc1,i,nt,nt,nt,nt
O=C(c1cc2c(s1)-c1ccccc1OC2)N1CCC2(CC1)OCCO2,i,i,+,40,i
O=C1OC(CN2CCOCC2)CN1N=Cc1ccc([N+](=O)[O-])o1 (configuration not stated),i,i,i,32,nt
Cc1ccc2nc(/C(C#N)=C\c3cc(O)ccc3[N+](=O)[O-])[nH]c2c1,nt,i,i,i,i
COC(=O)C[C@@H]1CC[C@@H]2[C@@H](COc3ccc(NC(=O)Nc4ccc(C#N)cc4)cc3C(=O)N2C)O1,i,nt,nt,nt,nt
C[C@@H]1CCCCO[C@@H](CN(C)Cc2ccc3c(c2)OCO3)[C@@H](C)CN([C@@H](C)CO)C(=O)c2cc(NC(=O)CCCN(C)C)ccc2O1,i,nt,nt,nt,nt
C[C@@H]1CN([C@H](C)CO)C(=O)c2cccc(NS(=O)(=O)c3ccccc3)c2O[C@H]1CN(C)S(=O)(=O)c1ccc(Cl)cc1,i,nt,nt,nt,nt
CC1(C)OC(=O)C(=CNc2ccccc2F)C(=O)O1,i,i,i,i,i
CCCC(=O)Nc1cccc(-c2nc3cc(C)c(C)cc3o2)c1,i,i,i,i,i
COc1cc2c(cc1O)CC[n+]1cc3c(OC)c(OC)ccc3cc1-2,i,i,i,33,i
CC(C)CC(NC(=O)COc1ccccc1)C(=O)O (configuration not stated),nt,i,i,i,i
CC1(C)CC(=O)c2cc(OCC(=O)NCCCN3CCN(c4ccccc4F)CC3)ccc2O1,i,i,i,i,i

# Screening data from PubChem BioAssay.
